# Measurements reported in PubChem BioAssay (NCATS).
# Results filed as inconclusive are left out. Where a call stands in place of a potency, no number is given. Calls of active or inactive are those of the source. The call rests on the fitted dose curve; in most records, active means well fitted curve in the direction sought with a large enough effect; inconclusive means small, poorly fitted or top-dose-only effect, or another doubt; inactive means no such curve, though single readings can be large; an effect the other way counts as inactive or inconclusive.
# Tests used:
# [1] = tested on: HACAT; assay: qHTS assay to identify novel small-molecules to repurpose for Merkel cell carcinoma treatment (AID 1296009); conditions: MCC and control cell lines, CellTiter-Glo viability, 72 h; at 44.8 µM (top of the series) unless noted; further: nearly all actives have a fitted effect of over 60% in size
# Outline: (§1)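 Dose-response viability screen; 72 hr exposure at 37 degree celsius; CellTiter-Glo added, 10 min room temperature, luminescence read; RLUs scaled between no-cell and DMSO wells.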
# [2] = tested on: MCC-13; assay: as above; conditions: MCC and control cell lines, CellTiter-Glo viability, 72 h; series mostly up to 46 µM
# Outline: as §1
# [3] = tested on: NIH3T3; assay: as above; conditions: MCC and control cell lines, CellTiter-Glo viability, 72 h; at 44.8 µM (top of the series) unless noted
# Outline: as §1
# [4] = tested on: C33A; assay: Primary qHTS to identify gynecologic anti-cancer compounds using libraries of approved drugs and bioactive compounds (AID 1345084); conditions: Gynecologic cancer cell panel viability, ATPlite luminescence, 48 h; series mostly up to 57.5 µM; further: nearly all actives have a fitted effect of over 55% in size
# Outline: (§2)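 Measured: luminescence after ATPlite addition (15 min, RT). Exposure: 48 h, 37 C, 5% CO2.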
# [5] = tested on: CASKI; assay: as above; conditions: Gynecologic cancer cell panel viability, ATPlite luminescence, 48 h; series mostly up to 57.5 µM
# Outline: as §2
# [6] = tested on: Es-2; assay: as above; conditions: Gynecologic cancer cell panel viability, ATPlite luminescence, 48 h; series mostly up to 57.5 µM
# Outline: as §2
# [7] = tested on: HeLa; assay: as above; conditions: Gynecologic cancer cell panel viability, ATPlite luminescence, 48 h; series mostly up to 57.5 µM
# Outline: as §2
# [8] = tested on: Hek293T; assay: as above; conditions: Gynecologic cancer cell panel viability, ATPlite luminescence, 48 h, control line for the selectivity index; series mostly up to 57.5 µM
# Outline: as §2
# [9] = tested on: JEG-3; assay: as above; conditions: Gynecologic cancer cell panel viability, ATPlite luminescence, 48 h; series mostly up to 57.5 µM
# Outline: as §2
# [10] = tested on: OV90; assay: as above; conditions: Gynecologic cancer cell panel viability, ATPlite luminescence, 48 h; series mostly up to 57.5 µM
# Outline: as §2
# [11] = tested on: PA-1; assay: as above; conditions: Gynecologic cancer cell panel viability, ATPlite luminescence, 48 h; series mostly up to 57.5 µM
# Outline: as §2
# [12] = tested on: SKOV3; assay: as above; conditions: Gynecologic cancer cell panel viability, ATPlite luminescence, 48 h; series mostly up to 57.5 µM
# Outline: as §2
# [13] = tested on: Tov-21-G; assay: as above; conditions: Gynecologic cancer cell panel viability, ATPlite luminescence, 48 h; series mostly up to 57.5 µM
# Outline: as §2
# [14] = tested on: MCC-26; assay: qHTS assay to identify novel small-molecules to repurpose for Merkel cell carcinoma treatment (AID 1296009); conditions: MCC and control cell lines, CellTiter-Glo viability, 72 h; series mostly up to 46 µM; further: nearly all actives have a fitted effect of over 60% in size
# Outline: as §1
# [15] = tested on: MKL-1; assay: as above; conditions: MCC and control cell lines, CellTiter-Glo viability, 72 h; series mostly up to 46 µM
# Outline: as §1
# [16] = tested on: MKL-2; assay: as above; conditions: MCC and control cell lines, CellTiter-Glo viability, 72 h; series mostly up to 46 µM
# Outline: as §1
# [17] = tested on: UISO; assay: as above; conditions: MCC and control cell lines, CellTiter-Glo viability, 72 h; series mostly up to 46 µM
# Outline: as §1
# [18] = tested on: WaGa; assay: as above; conditions: MCC and control cell lines, CellTiter-Glo viability, 72 h; series mostly up to 46 µM
# Outline: as §1
# [19] = tested on: CAOV3; assay: Primary qHTS to identify gynecologic anti-cancer compounds using libraries of approved drugs and bioactive compounds (AID 1345084); conditions: Gynecologic cancer cell panel viability, ATPlite luminescence, 48 h; series mostly up to 57.5 µM; further: nearly all actives have a fitted effect of over 55% in size
# Outline: as §2
# [20] = tested on: HEK293T; assay: qHTS assay to identify novel small-molecules to repurpose for Merkel cell carcinoma treatment (AID 1296009); conditions: MCC and control cell lines, CellTiter-Glo viability, 72 h; at 44.8 µM (top of the series); further: nearly all actives have a fitted effect of over 60% in size
# Outline: as §1
# Potency means the concentration at half of the fitted maximal effect.
smiles,measurement,setting,value
CC(C)[C@H](CO)Nc1nc(Nc2ccc(C(=O)O)c(Cl)c2)c2ncn(C(C)C)c2n1,outcome,[1],inactive
same,Potency,[2],inactive
same,outcome,[3],inactive [at 17.4 µM]
same,Potency,[4],inactive
same,Potency,[5],inactive
same,Potency,[6],inactive
same,Potency,[7],inactive
same,Potency,[8],inactive
same,Potency,[9],inactive
same,Potency,[10],inactive
same,Potency,[11],inactive
same,Potency,[12],inactive
same,Potency,[13],inactive
CCOc1ccc(Nc2nc(-c3c(C)nc4ccccn34)cs2)cc1,outcome,[1],inactive
same,Potency,[2],0.0372 µM (active)
same,Potency,[14],0.0526 µM (active)
same,Potency,[4],0.355 µM (active)
same,Potency,[6],0.316 µM (active)
same,Potency,[7],0.178 µM (active)
same,Potency,[10],1.41 µM (active)
same,Potency,[13],0.316 µM (active)
CCOC1OC(=O)C[C@H]1NC(=O)[C@@H]1CCCN1C(=O)[C@@H](NC(=O)c1ccc(N)c(Cl)c1)C(C)(C)C (stereo not given in full),outcome,[1],inactive
same,Potency,[2],inactive
same,Potency,[15],inactive
same,Potency,[16],inactive
same,outcome,[3],inactive
same,Potency,[17],inactive
Clc1ccc(Cn2c(CN3CCCC3)nc3ccccc32)cc1,outcome,[1],inactive [at 17.4 µM]
same,Potency,[2],inactive
same,Potency,[14],inactive
same,Potency,[15],inactive
same,Potency,[18],inactive
same,Potency,[4],inactive
same,Potency,[19],inactive
same,Potency,[5],inactive
same,Potency,[6],inactive
same,Potency,[7],inactive
same,Potency,[8],inactive
same,Potency,[9],inactive
same,Potency,[10],inactive
same,Potency,[11],inactive
same,Potency,[12],inactive
same,Potency,[13],inactive
CO[C@H]1C[C@@H]2CC[C@@H](C)[C@@](O)(O2)C(=O)C(=O)N2CCCC[C@@H]2C(=O)O[C@H]([C@H](C)C[C@@H]2CC[C@H](OP(C)(C)=O)[C@H](OC)C2)CC(=O)[C@H](C)C=C(C)[C@@H](O)[C@@H](OC)C(=O)[C@H](C)C[C@H](C)C=CC=CC=C1C,outcome,[1],inactive
same,Potency,[2],inactive
same,Potency,[14],inactive
same,Potency,[16],inactive
same,Potency,[17],inactive
same,Potency,[18],23.5 µM (active)
C[C@H](NC(=O)C(=O)Nc1ccccc1C(C)(C)C)C(=O)N[C@@H](CC(=O)O)C(=O)COc1c(F)c(F)cc(F)c1F,outcome,[1],inactive
same,Potency,[14],inactive
same,Potency,[15],20.9 µM (active)
same,Potency,[16],16.6 µM (active)
same,outcome,[3],inactive
CC1(C)S[C@H]2[C@H](NC(=O)[C@@H](N)c3ccc(O)cc3)C(=O)N2[C@@H]1C(=O)O,outcome,[1],inactive
same,Potency,[2],inactive
same,Potency,[14],inactive
same,Potency,[16],4.18 µM (active)
same,Potency,[17],inactive
same,Potency,[18],2.64 µM (active)
O=C(O)C(O)Cc1ccc(O)c(O)c1 (stereo not given),outcome,[20],inactive
same,Potency,[2],inactive
same,Potency,[14],inactive
same,Potency,[15],inactive
same,Potency,[16],inactive
same,Potency,[17],inactive
same,Potency,[18],inactive
Cc1[nH]c(C=C2C(=O)Nc3ccc(S(=O)(=O)Cc4c(Cl)cccc4Cl)cc32)c(C)c1C(=O)N1CCC[C@H]1CN1CCCC1,Potency,[2],inactive
same,Potency,[14],inactive
same,Potency,[15],18.7 µM (active)
same,Potency,[16],3.72 µM (active)
same,Potency,[17],inactive
OC[C@H]1O[C@@H](Oc2cc(O)cc(C=Cc3ccc(O)cc3)c2)[C@H](O)[C@@H](O)[C@H]1O,Potency,[2],inactive
same,Potency,[14],inactive
same,Potency,[15],inactive
same,Potency,[16],inactive
same,Potency,[17],inactive
same,Potency,[18],inactive
Clc1ccc(C(c2ccc(Cl)cc2)n2cc[n+](CC(OCc3ccc(Cl)cc3Cl)c3ccc(Cl)cc3Cl)c2)cc1 (stereo not given),Potency,[2],inactive
same,Potency,[14],inactive
same,Potency,[15],20.9 µM (active)
same,Potency,[16],10.5 µM (active)
CO[C@H]1C=CC=C(C)C(=O)NC2=CC(=O)C(NCCN(C)C)=C(C[C@@H](C)C[C@H](OC)[C@@H](O)[C@@H](C)C=C(C)[C@@H]1OC(N)=O)C2=O,Potency,[2],4.69 µM (active)
same,Potency,[14],3.72 µM (active)
same,Potency,[15],1.05 µM (active)
same,Potency,[16],14.8 µM (active)
same,Potency,[17],0.296 µM (active)
O=C1NC(=O)C(=Cc2ccc3c(c2)OC(F)(F)O3)S1,Potency,[2],inactive
same,Potency,[14],inactive
same,Potency,[15],inactive
same,Potency,[16],inactive
same,Potency,[17],inactive
NC(=O)[C@@H](CCC(F)(F)F)N(Cc1ccc(-c2ncon2)cc1F)S(=O)(=O)c1ccc(Cl)cc1,Potency,[2],inactive
same,Potency,[14],inactive
same,Potency,[15],inactive
same,Potency,[16],inactive
same,Potency,[17],inactive
same,Potency,[18],inactive
CS(=O)c1ccc(-c2nc(-c3ccc(F)cc3)c(-c3ccncc3)[nH]2)cc1 (stereo not given),outcome,[20],inactive
same,Potency,[2],inactive
same,Potency,[14],inactive
same,Potency,[15],inactive
same,Potency,[16],inactive
same,Potency,[17],inactive
same,Potency,[4],inactive
same,Potency,[19],inactive
same,Potency,[5],inactive
same,Potency,[6],inactive
same,Potency,[7],inactive
same,Potency,[8],inactive
same,Potency,[9],inactive
same,Potency,[10],inactive
same,Potency,[11],inactive
same,Potency,[12],inactive
same,Potency,[13],inactive
CC[C@]1(O)C[C@@H]2CN(CCc3c([nH]c4ccccc34)[C@@](C(=O)OC)(c3cc4c(cc3OC)N(C=O)[C@@H]3C45CCN4CC=C[C@](CC)([C@H]45)[C@@H](OC(C)=O)[C@]3(O)C(=O)OC)C2)C1 (stereo not given in full),Potency,[2],inactive
same,Potency,[14],inactive
same,Potency,[15],inactive
CC[C@H]1OC(=O)[C@H](C)C(=O)[C@H](C)[C@@H](O[C@H]2O[C@H](C)C[C@H](N(C)C)[C@@H]2O)[C@](C)(OC)C[C@@H](C)C(=O)[C@H](C)[C@H]2N(CCCCn3cnc(-c4cccnc4)c3)C(=O)O[C@]12C,Potency,[2],inactive
same,Potency,[14],inactive
same,Potency,[15],inactive
same,Potency,[16],inactive
same,Potency,[17],inactive
same,Potency,[18],inactive
Cc1c(O)cccc1C(=O)N[C@@H](CSc1ccccc1)[C@H](O)CN1C[C@H]2CCCC[C@@H]2C[C@@H]1C(=O)NC(C)(C)C,Potency,[2],inactive
same,Potency,[14],inactive
same,Potency,[15],inactive
same,Potency,[16],inactive
O=C1NC(=O)C(=Cc2ccc3nccnc3c2)S1,Potency,[2],inactive
same,Potency,[14],inactive
same,Potency,[15],inactive
same,Potency,[16],inactive
same,Potency,[17],inactive
CO[C@H]1C(=O)[C@]2(C)[C@@H](OC)C[C@H]3OC[C@@]3(OC(C)=O)[C@H]2[C@H](OC(=O)c2ccccc2)[C@]2(O)C[C@H](OC(=O)[C@H](O)[C@@H](NC(=O)OC(C)(C)C)c3ccccc3)C(C)=C1C2(C)C,Potency,[2],inactive
same,Potency,[14],inactive
same,Potency,[15],inactive
same,Potency,[16],inactive
same,Potency,[17],inactive
same,Potency,[18],inactive
Cn1cc(C=C2C(=O)Nc3cccnc32)c2ccccc21,Potency,[2],inactive
same,Potency,[14],inactive
same,Potency,[15],inactive
same,Potency,[16],inactive
same,Potency,[17],inactive
same,Potency,[18],inactive
